We go through 10 compounds from PubChem BioAssay (EPA / NIEHS).

Records with an inconclusive call do not appear. Activity calls are given as the source filed them. How the source made its calls, unless noted: active means hit-call score of the fitted dose curve at least 0.9, where 1 is the maximum; inactive means score below 0.9.

For experiment [1], the target named is Paired box protein Pax-6 (Homo sapiens) (UniProt P26367). Briefly: ATG_Pax6_CIS: Attagene CIS-FACTORIAL HepG2 Assay for human Paired Box 6 (PAX6) (AID 2282956). The settings on record: HepG2 CIS-FACTORIAL PAX6 reporter transcription, RNA readout; actives raise or lower the signal. The method, boiled down: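 Read-out is reporter transcript level, measured by RT-PCR with fluorescent primer extension and capillary electrophoresis after 24 h dosing of transfected HepG2 cells. Activity in either direction fitted relative to DMSO control.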

Experiment [2] is described as follows: ATG_PXRE_CIS: Attagene CIS-FACTORIAL HepG2 Assay for human Pregnane X Receptor Element (PXRE) (AID 2282957). To be noted: HepG2 Attagene CIS-FACTORIAL PXRE reporter, mRNA; actives raise or lower the signal. The method, boiled down:
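Bidirectional activity, baselined to DMSO, derived from reporter mRNA fluorescence (RT-PCR plus capillary electrophoresis) in HepG2 cells bearing cis-promoter reporter units, 24 h exposure.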

A short description of experiment [3]: ATG_PPRE_CIS: Attagene CIS-FACTORIAL HepG2 Assay for human Peroxisome Proliferator-activated Response Element (PPRE) (AID 2282958). To be noted: HepG2 PPRE cis-element reporter, Attagene transcription factor profiling; actives raise or lower the signal. In a few lines:
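HepG2 cells are transiently transfected with multiplexed cis-promoter reporter units to report endogenous PPAR activity. After 24 h dosing, reporter mRNA is read by RT-PCR and capillary electrophoresis. Fitting is bidirectional against DMSO.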

Experiment [4] is described as follows: ATG_RORE_CIS: Attagene CIS-FACTORIAL HepG2 Assay for human RAR-related Orphan Receptor Element (RORE) (AID 2282959). To be noted: HepG2 Attagene cis-factorial RORE reporter, mRNA; actives raise or lower the signal. In a few lines:
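HepG2 cells carrying transiently transfected cis-regulated reporter units; RORE-driven reporter mRNA quantified 24 h post-dosing by RT-PCR, 6-FAM primer extension, HpaI digestion and capillary electrophoresis. Bidirectional fit versus DMSO.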

Experiment [5] in a line: ATG_Sox_CIS: Attagene CIS-FACTORIAL HepG2 Assay for human SRY-box transcription factor (SOX) (AID 2282960). To be noted: HepG2 Attagene cis-factorial SOX reporter, mRNA; actives raise or lower the signal. The method, boiled down: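 HepG2 cells transiently transfected with multiple cis-regulated reporter units, then dosed for 24 h. Reporter mRNA quantified by RT-PCR, fluorescent labelling, HpaI digestion and capillary electrophoresis; bidirectional fit versus DMSO.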

In experiment [6] the target is Transcription factor Sp1 (Homo sapiens) (UniProt P08047). Put plainly: ATG_Sp1_CIS: Attagene CIS-FACTORIAL HepG2 Assay for human Specificity Protein 1 (Sp1) (AID 2282961). To be noted: HepG2 Sp1 cis-reporter transcription, actives raise or lower the signal. In a few lines: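 HepG2 cells transiently transfected with multiplexed cis-regulated reporter constructs, chemical exposure 24 h. Reporter mRNA quantified by RT-PCR with capillary electrophoresis; bidirectional fit relative to DMSO.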

Experiment [7] is described as follows: ATG_SREBP_CIS: Attagene CIS-FACTORIAL HepG2 Assay for human Sterol Regulatory Element Binding (SREBP) (AID 2282962). The settings on record: HepG2 Attagene cis-factorial SREBP reporter, mRNA; actives raise or lower the signal. In a few lines: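 Endogenous SREBP activity read as cis-element-driven reporter transcript in transiently transfected HepG2, 24 h post-dosing; quantified via RT-PCR plus capillary electrophoresis of fluorescent fragments. Gain or loss of signal fitted relative to DMSO baseline.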

Experiment [8] in a line: ATG_TA_CIS: Attagene CIS-FACTORIAL HepG2 Assay for human TA Basal Promoter (AID 2282964). The settings on record: HepG2 Attagene CIS-factorial TA basal promoter reporter; actives raise or lower the signal. In a few lines:
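HepG2 cells transiently transfected with multiple reporter units under cis promoter elements, reporting endogenous transcription factor activity; this endpoint tracks the TA basal promoter as background control. Reporter mRNA after 24 h dosing measured by RT-PCR/capillary electrophoresis; bidirectional fits versus DMSO.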

The nature of experiment [9]: ATG_TCF_b_cat_CIS: Attagene CIS-FACTORIAL HepG2 Assay for human T-Cell-Factor with beta-catenin (TCF/b-cat) (AID 2282965). To be noted: HepG2 TCF/beta-catenin cis-reporter transcription, actives raise or lower the signal. In a few lines: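 Endogenous TCF/LEF activity read as reporter transcript level via RT-PCR and capillary electrophoresis fluorescence in transfected HepG2, 24 h exposure; gain or loss of signal fitted against DMSO controls.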

Experiment [10] in a line: ATG_TAL_CIS: Attagene CIS-FACTORIAL HepG2 Assay for human TAL Basal Promoter (AID 2282966).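 Further: background control endpoint measuring basal TAL promoter reporter mRNA not a specific factor.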 The settings on record: HepG2 Attagene cis-factorial TAL promoter reporter; actives raise or lower the signal. In a few lines: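 Human hepatoma HepG2 cells, transfected with promoter-regulated reporter units, were treated 24 h. Reporter transcript levels, measured through RT-PCR and capillary electrophoresis, were fitted for gain or loss relative to DMSO.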

A short description of experiment [11]: ATG_VDRE_CIS: Attagene CIS-FACTORIAL HepG2 Assay for human Vitamin D Receptor Element (VDRE) (AID 2282968). The settings on record: HepG2 VDRE cis-reporter transcription, actives raise or lower the signal. In a few lines:
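Measures endogenous factor activity through cis-element-driven reporter transcripts in transiently transfected HepG2. Cells are treated 24 h; reporter mRNA is quantified by RT-PCR and capillary electrophoresis; fitting is bidirectional.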

Experiment [12] addresses Steroid hormone receptor ERR1 (Homo sapiens) (UniProt P11474). Briefly: ATG_ERRa_TRANS: Attagene TRANS-FACTORIAL HepG2 Assay for human Estrogen-Related Receptor alpha (ERRa) (AID 2282971; active means hit-call score of the fitted dose curve at least 0.9, where 1 is the maximum). The settings on record: HepG2 Attagene TRANS reporter, ERRa transactivation. The method, boiled down:
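Signal gain relative to DMSO for an ERRa-Gal4 chimeric receptor, read as reporter mRNA by RT-PCR/capillary electrophoresis. Human HepG2 liver cells, transient multiplex reporter transfection, 24 h chemical exposure.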

The nature of experiment [13]: ATG_M_19_TRANS: Attagene TRANS-FACTORIAL HepG2 Assay for M19 Transcription Factor (Internal Marker) (AID 2282974; active means hit-call score of the fitted dose curve at least 0.9, where 1 is the maximum). The settings on record: HepG2 Attagene TRANS-FACTORIAL M19 internal marker reporter. The method, boiled down:
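HepG2 transiently transfected with GAL4-UAS multiplex reporter constructs, exposed 24 h; reporter RNA quantified by RT-PCR, 6-FAM labeling, HpaI digestion and capillary electrophoresis; internal background marker fitted upward versus DMSO.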

The target of experiment [14] is Signal transducer and activator of transcription 3 (Homo sapiens) (UniProt P40763). Put plainly: ATG_STAT3_CIS: Attagene CIS-FACTORIAL HepG2 Assay for human Signal Transducer and Activator of Transcription 3 (STAT3) (AID 2282963). To be noted: HepG2, Attagene cis-factorial STAT3 reporter transcription; actives raise or lower the signal. The method, boiled down: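 Cis-factorial format: endogenous transcription factors in HepG2 drive transfected reporter units. After 24 h treatment, reporter RNA was reverse-transcribed, amplified, FAM-labelled and HpaI-digested before CE analysis; activity scored in both directions against DMSO.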

Experiment [15] is described as follows: ATG_TGFb_CIS: Attagene CIS-FACTORIAL HepG2 Assay for human Transforming Growth Factor (TGF) (AID 2282967). To be noted: HepG2 Attagene CIS TGFb reporter, mRNA transcription; actives raise or lower the signal. The method, boiled down: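 HepG2 cells transiently transfected with cis-promoter-driven multiple reporter units measure endogenous TF activity; reporter mRNA quantified at 24 h by RT-PCR, FAM labeling, HpaI digestion and capillary electrophoresis. Bidirectional fit vs DMSO.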

Experiment [16] in a line: ATG_GAL4_TRANS: Attagene TRANS-FACTORIAL HepG2 Assay for GAL4 (Internal Marker) (AID 2282976; active means hit-call score of the fitted dose curve at least 0.9, where 1 is the maximum). The settings on record: HepG2 Attagene TRANS GAL4 internal marker reporter. In a few lines: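 Liver HepG2 line bearing multiplexed GAL4-UAS reporter constructs; 24 h chemical treatment. Transcripts were quantified as fluorescent fragments on capillary electrophoresis after RT-PCR and HpaI cut, with activity fitted upward from DMSO.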

Experiment [17] has as its target Estrogen receptor (Homo sapiens) (UniProt P03372). Briefly: ATG_ERa_TRANS: Attagene TRANS-FACTORIAL HepG2 Assay for human Estrogen Receptor alpha (ERa) (AID 2282970; active means hit-call score of the fitted dose curve at least 0.9, where 1 is the maximum). To be noted: HepG2 Attagene TRANS ERa GAL4 reporter, mRNA. The method, boiled down:
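Signal derives from fluorescence of labelled reporter PCR fragments separated by capillary electrophoresis. HepG2 cells transiently carrying multiple GAL4-UAS reporter units were treated 24 hours, and induction above DMSO baseline was fitted as activity.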

Experiment [18] concerns the target X-box-binding protein 1 (Homo sapiens) (UniProt P17861). Put plainly: ATG_Xbp1_CIS: Attagene CIS-FACTORIAL HepG2 Assay for human X-box Binding Protein 1 (XBP1) (AID 2282972). To be noted: HepG2 XBP1 cis-element reporter, Attagene multiplex; actives raise or lower the signal. In a few lines:
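Reporter transcripts were quantified by RT-PCR with fluorescent primer extension and capillary electrophoresis after 24 h chemical exposure. Cells: transiently transfected HepG2 carrying cis-regulated reporter constructs; data fitted bidirectionally relative to DMSO.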

For orientation: AC50 means the midpoint of the concentration-response curve, whichever way the signal moves.

Chain of Transcription factor Sp1 (Homo sapiens) (P08047 whole entry, looked up): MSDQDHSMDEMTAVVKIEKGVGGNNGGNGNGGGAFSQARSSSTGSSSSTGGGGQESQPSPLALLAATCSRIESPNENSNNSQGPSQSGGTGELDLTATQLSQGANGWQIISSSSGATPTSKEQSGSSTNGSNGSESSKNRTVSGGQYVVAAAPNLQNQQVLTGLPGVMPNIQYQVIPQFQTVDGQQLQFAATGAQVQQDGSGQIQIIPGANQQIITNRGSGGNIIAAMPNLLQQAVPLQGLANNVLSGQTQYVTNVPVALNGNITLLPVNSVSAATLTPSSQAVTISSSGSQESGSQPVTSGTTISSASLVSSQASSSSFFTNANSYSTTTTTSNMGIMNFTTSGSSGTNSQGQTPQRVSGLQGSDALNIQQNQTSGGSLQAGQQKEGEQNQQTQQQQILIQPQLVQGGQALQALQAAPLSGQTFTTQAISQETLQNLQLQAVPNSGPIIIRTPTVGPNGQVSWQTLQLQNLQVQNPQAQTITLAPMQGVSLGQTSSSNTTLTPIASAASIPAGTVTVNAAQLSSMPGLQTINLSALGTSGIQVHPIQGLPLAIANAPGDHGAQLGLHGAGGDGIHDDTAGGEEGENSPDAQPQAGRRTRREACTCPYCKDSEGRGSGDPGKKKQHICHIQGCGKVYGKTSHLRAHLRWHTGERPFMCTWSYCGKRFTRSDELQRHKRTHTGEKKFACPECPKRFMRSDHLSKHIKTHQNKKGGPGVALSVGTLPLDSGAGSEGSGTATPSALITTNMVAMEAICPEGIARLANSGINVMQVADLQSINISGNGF
Chain of Estrogen receptor (Homo sapiens) (P03372 whole entry, looked up, the tested form may be a part): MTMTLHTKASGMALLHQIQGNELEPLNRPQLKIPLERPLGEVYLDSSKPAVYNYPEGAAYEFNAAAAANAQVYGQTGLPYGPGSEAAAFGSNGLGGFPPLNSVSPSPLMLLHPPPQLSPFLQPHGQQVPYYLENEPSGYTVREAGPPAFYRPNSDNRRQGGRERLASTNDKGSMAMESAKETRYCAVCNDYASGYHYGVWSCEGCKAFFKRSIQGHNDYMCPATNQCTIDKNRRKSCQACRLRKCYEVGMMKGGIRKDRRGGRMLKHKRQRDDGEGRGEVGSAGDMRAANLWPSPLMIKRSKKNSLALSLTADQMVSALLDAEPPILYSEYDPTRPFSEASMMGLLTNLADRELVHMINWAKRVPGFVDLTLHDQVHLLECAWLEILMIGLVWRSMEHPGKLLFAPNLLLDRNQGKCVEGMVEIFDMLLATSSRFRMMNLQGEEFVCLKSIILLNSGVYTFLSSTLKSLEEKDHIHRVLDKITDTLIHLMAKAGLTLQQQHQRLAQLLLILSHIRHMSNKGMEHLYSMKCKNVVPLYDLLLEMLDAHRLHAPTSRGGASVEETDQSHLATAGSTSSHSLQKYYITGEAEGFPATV
Chain of Steroid hormone receptor ERR1 (Homo sapiens) (P11474 whole entry, looked up, the tested form may be a part): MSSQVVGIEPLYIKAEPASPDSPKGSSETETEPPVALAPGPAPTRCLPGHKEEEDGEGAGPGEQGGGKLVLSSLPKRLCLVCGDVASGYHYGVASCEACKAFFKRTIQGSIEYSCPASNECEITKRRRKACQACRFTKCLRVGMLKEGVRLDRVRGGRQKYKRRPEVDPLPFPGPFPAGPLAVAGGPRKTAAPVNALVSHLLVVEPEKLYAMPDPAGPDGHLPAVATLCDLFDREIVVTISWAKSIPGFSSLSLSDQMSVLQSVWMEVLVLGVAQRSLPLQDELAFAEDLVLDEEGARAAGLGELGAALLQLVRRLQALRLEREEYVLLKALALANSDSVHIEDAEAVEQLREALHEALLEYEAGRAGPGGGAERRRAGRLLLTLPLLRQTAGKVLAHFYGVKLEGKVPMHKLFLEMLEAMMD
Chain of X-box-binding protein 1 (Homo sapiens) (P17861 whole entry, looked up): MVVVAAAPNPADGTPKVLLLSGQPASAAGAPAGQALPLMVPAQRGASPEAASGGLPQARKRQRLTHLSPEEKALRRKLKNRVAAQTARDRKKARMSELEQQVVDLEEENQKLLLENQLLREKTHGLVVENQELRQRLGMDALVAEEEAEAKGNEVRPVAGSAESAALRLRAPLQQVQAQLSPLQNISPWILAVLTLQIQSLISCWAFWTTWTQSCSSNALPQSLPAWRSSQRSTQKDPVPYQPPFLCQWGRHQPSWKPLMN
Chain of Signal transducer and activator of transcription 3 (Homo sapiens) (P40763 whole entry, looked up): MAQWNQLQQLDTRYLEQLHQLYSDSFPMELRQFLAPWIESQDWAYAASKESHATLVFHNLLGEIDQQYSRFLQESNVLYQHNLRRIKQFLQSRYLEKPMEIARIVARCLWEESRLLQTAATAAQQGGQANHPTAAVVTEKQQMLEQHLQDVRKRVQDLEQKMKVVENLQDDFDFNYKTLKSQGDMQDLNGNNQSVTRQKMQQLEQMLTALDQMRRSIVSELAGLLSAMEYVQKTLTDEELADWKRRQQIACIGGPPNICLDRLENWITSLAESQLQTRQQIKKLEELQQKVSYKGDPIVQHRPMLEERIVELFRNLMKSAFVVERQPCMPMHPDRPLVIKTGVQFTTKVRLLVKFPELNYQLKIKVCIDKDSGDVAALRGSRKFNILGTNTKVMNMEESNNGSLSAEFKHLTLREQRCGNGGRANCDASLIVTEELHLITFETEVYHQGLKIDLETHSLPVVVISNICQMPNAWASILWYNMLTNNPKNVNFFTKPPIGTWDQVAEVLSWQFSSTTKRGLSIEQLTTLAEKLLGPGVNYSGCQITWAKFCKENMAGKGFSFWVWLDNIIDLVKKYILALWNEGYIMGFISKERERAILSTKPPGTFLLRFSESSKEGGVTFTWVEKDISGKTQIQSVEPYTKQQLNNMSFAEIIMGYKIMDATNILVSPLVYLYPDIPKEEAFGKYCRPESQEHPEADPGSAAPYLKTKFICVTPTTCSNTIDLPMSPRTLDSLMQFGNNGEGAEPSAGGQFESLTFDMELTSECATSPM
Chain of Paired box protein Pax-6 (Homo sapiens) (P26367 whole entry, looked up): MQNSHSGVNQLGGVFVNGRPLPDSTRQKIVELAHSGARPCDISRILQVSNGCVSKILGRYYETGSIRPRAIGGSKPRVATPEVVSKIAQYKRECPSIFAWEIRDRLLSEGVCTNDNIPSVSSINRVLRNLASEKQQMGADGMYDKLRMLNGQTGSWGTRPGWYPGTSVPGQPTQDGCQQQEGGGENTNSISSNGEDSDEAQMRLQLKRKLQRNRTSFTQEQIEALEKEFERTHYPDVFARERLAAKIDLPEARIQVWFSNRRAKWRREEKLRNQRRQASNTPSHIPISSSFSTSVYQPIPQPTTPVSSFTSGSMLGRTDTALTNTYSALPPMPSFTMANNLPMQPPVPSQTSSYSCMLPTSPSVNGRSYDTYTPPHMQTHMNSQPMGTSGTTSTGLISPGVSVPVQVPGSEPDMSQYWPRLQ

Turning to `CC1=CP(=O)(c2ccccc2)CC1` (stereo not drawn), the compound was classed as inactive in experiment [1], in [3], in [4], in experiment [5], in experiment [6] and in [7]. The call in [8], in [9], in experiment [10], in experiment [11], in [12] and in experiment [13] was inactive. Further, the AC50 in experiment [2] was 27.6 µM (active).

`CC1(C)C(=O)N(CO)C(=O)N1CO`: the compound was classed as inactive in [1], in experiment [3], in experiment [5], in experiment [7], in experiment [14] and in experiment [8]. For the same compound, the result in experiment [9], in [10], in experiment [15], in experiment [11] and in [16] was inactive. Besides, in experiment [2], the AC50 is 27.8 µM (active).

For `NNS(=O)(=O)c1ccc(Oc2ccc(S(=O)(=O)NN)cc2)cc1`, the outcome in experiment [1], in experiment [2], in experiment [3], in [5], in experiment [7] and in experiment [14] was inactive. The call in experiment [8], in [9], in experiment [10], in experiment [15], in [11] and in experiment [17] was inactive. The compound was called inactive in experiment [12], in experiment [18] and in experiment [16].

With `Oc1c(Cl)cc(Cl)c(Cl)c1Cl`, the concentration at half-maximal activity (AC50) was 82.6 µM (active) in experiment [1]; 26.5 µM (active) in experiment [2]; 43.4 µM (active) in experiment [4]; 61.5 µM (active) in experiment [8]; 59.8 µM (active) in experiment [11]. The outcome in [5], in [6], in experiment [7], in [14], in experiment [9] and in [10] was inactive. For the same compound, the outcome in experiment [15], in [17] and in experiment [18] was inactive.

As for `C=C(C)C1CC=C(C)C(OC(C)=O)C1` (stereo not drawn), the compound was called inactive in experiment [1], in experiment [2], in [3], in experiment [4], in [5] and in [6]. The result in [7], in experiment [8], in experiment [9], in experiment [10], in experiment [15] and in experiment [11] was inactive. For the same compound, the compound was called inactive in [17], in [12], in experiment [18] and in experiment [13].

For `CC(C=O)c1ccccc1` (stereo not drawn), the outcome in [1], in [3], in experiment [4], in experiment [5], in experiment [7] and in experiment [14] was inactive. Further, the outcome in experiment [8], in experiment [9], in experiment [10], in experiment [17], in experiment [18] and in experiment [16] was inactive. The half-maximal activity concentration (AC50) was 6.81 µM (active) in [2] and 9.33 µM (active) in experiment [11].

`CC1CC(=O)CC(C)(C)C1` (stereo not drawn): the compound was classed as inactive in experiment [1], in experiment [2], in experiment [3], in experiment [5], in experiment [7] and in experiment [14]. Also, the compound was called inactive in experiment [8], in experiment [9], in experiment [10], in experiment [15], in experiment [11] and in experiment [18].

For `CC(=O)OC1CCCCC1`, the call in experiment [1], in experiment [2], in experiment [3], in experiment [4], in experiment [5] and in experiment [6] was inactive. Further, the outcome in [7], in [8], in [9], in [10], in experiment [15] and in experiment [11] was inactive. The call in [12], in [18] and in experiment [16] was inactive.

As for `Cn1cccc1`, the outcome in experiment [1], in experiment [2], in [3], in [5], in [7] and in experiment [14] was inactive. In addition, the compound was called inactive in experiment [8], in experiment [9], in [10], in experiment [15], in [11] and in [17]. In addition, the result in [13] was inactive. Besides, the AC50 in experiment [6] was 25.7 µM (active).

On to `CC(c1cc(C(C)(C)C)cc(C(C)(C)C)c1O)c1cc(C(C)(C)C)cc(C(C)(C)C)c1O`, for which the compound was classed as inactive in experiment [1], in [3], in experiment [4], in experiment [5], in experiment [6] and in [7]. Besides, the compound was called inactive in experiment [8], in [9], in experiment [10], in experiment [15], in experiment [11] and in [18]. In experiment [2], the concentration at half-maximal activity (AC50) is 0.078 µM (active).
